# Measured values as given in PubChem BioAssay (NCI).
# The panel holds about 83,000 compounds, 20% with a hit somewhere; the sample as a whole holds those more often.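 Cells were grown in 96-well plates and exposed to the test compound at a single concentration for 48 hours; results are reported as percent growth, with values below 10 considered active.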 Values without a mark were called inactive. Active and inactive are the calls of the source.
# Experiments:
# Assay in all cases: NCI-60 one-dose screen, 48 h (100 = growth as untreated, 0 = no growth, -100 = all killed)
# Details in all cases: 10 µM unless noted
# SR leukemia = tested on: SR leukemia
# RPMI-8226 leukemia = tested on: RPMI-8226 leukemia
# OVCAR-8 ovarian = tested on: OVCAR-8 ovarian
# OVCAR-5 ovarian = tested on: OVCAR-5 ovarian
# OVCAR-4 ovarian = tested on: OVCAR-4 ovarian
# SK-OV-3 ovarian = tested on: SK-OV-3 ovarian
# IGROV1 ovarian = tested on: IGROV1 ovarian
# OVCAR-3 ovarian = tested on: OVCAR-3 ovarian
# HS 578T breast = tested on: HS 578T breast
# NCI/ADR-RES ovarian = tested on: NCI/ADR-RES ovarian
# T-47D breast = tested on: T-47D breast
# BT-549 breast = tested on: BT-549 breast
# MDA-MB-435 melanoma = tested on: MDA-MB-435 melanoma
# SW-620 colon = tested on: SW-620 colon
# MCF7 breast = tested on: MCF7 breast
# HCT-116 colon = tested on: HCT-116 colon
# HCC-2998 colon = tested on: HCC-2998 colon
# KM12 colon = tested on: KM12 colon
SMILES,growth (SR leukemia),growth (RPMI-8226 leukemia),growth (OVCAR-8 ovarian),growth (OVCAR-5 ovarian),growth (OVCAR-4 ovarian),growth (SK-OV-3 ovarian),growth (IGROV1 ovarian),growth (OVCAR-3 ovarian),growth (HS 578T breast),growth (NCI/ADR-RES ovarian),growth (T-47D breast),growth (BT-549 breast),growth (MDA-MB-435 melanoma),growth (SW-620 colon),growth (MCF7 breast),growth (HCT-116 colon),growth (HCC-2998 colon),growth (KM12 colon)
CCCCCCCCOC(=O)c1ccc(O)c(OC)c1,85.3%,89.2%,96.3%,107%,78.2%,103%,59.8%,101%,97.8%,96%,82.7%,102%,106%,109%,66.9%,102%,97.9%,102%
CN1CCN(CCCNc2nccc(-c3c(-c4ccc(F)c(O)c4)nc4sccn34)n2)S1(=O)=O,58.1%,87.4%,96.1%,131%,133%,91.8%,98.5%,116%,97.2%,99.5%,90.1%,128%,40.8%,112%,85%,75.9%,108%,94.3%
COc1ccc(C2=C(c3ccccc3)c3ccc(OC(C)=O)cc3OC2(C)C)cc1,41.2%,32%,125%,85.3%,88.2%,116%,96.7%,85.1%,104%,77.2%,83.9%,140%,80.5%,82.1%,93.9%,88.9%,86.5%,52.7%
c1ccc(-c2nn(-c3ccccc3)[n+](-c3ccccc3-c3ccccc3)n2)cc1,8.06% (active),15.3%,-32.8% (active),37.1%,22.3%,36.5%,30.9%,1.32% (active),9.51% (active),93.1%,19.2%,-0.13% (active),6.4% (active),–,8.29% (active),7.4% (active),18.9%,9.9% (active)
COc1ccc(C2CC(c3cccc(Nc4ccncc4)c3)=NN2c2cc(Cl)cc(Cl)c2)cc1 (stereo not drawn),2.77% (active),14.9%,-31.8% (active),82.5%,28.2%,75%,17.3%,49%,56.7%,66.8%,73.8%,109%,-77.1% (active),-87.5% (active),-31.7% (active),83.9%,-46.5% (active),-80% (active)
CCCNC(=O)Oc1ccc(/C(=C(\C)c2ccccc2)c2ccc(OCCN3CCCCC3)cc2)cc1,9.19% (active),57.7%,75.3%,78.2%,83%,79.3%,84.8%,75.6%,66.8%,77.2%,38.7%,69.8%,78.8%,80.8%,27.9%,46.5%,86.9%,58.9%
Cc1ccc(-c2c(Br)c(OC(=O)CO[C@@H]3C[C@H](C)CC[C@H]3C(C)C)c(-c3ccc(C)cc3C)c(Br)c2OC(=O)CO[C@H]2C[C@@H](C)CC[C@@H]2C(C)C)c(C)c1,104%,94.3%,89.6%,102%,106%,94.9%,108%,110%,98.9%,101%,–,85.5%,104%,109%,92.1%,89.4%,108%,–
CCCCCCCC(=O)Nc1nc2[nH]c(CN3CCN(Cc4cccc(I)c4)CC3)c(CN3CCN(Cc4cccc(I)c4)CC3)c2c(=O)[nH]1,-43.4% (active),-22.5% (active),-49.6% (active),-66.1% (active),-89.8% (active),-69.8% (active),-74% (active),-95.8% (active),-40.9% (active),-51.1% (active),-62% (active),-4.02% (active),-75.8% (active),-73.7% (active),-93.6% (active),-100% (active),-94.6% (active),-80.5% (active)
COc1ccc(CNCCN2C(=O)c3ccc4c5c(ccc(c35)C2=O)C(=O)N(CCNCc2ccc(OC)cc2)C4=O)cc1,-29.4% (active),-35.2% (active),-67.3% (active),-72.7% (active),-99.5% (active),-68.1% (active),-58.4% (active),-95.5% (active),-41.1% (active),-25.9% (active),-19% (active),–,-71.4% (active),-88% (active),-79.2% (active),-72.4% (active),-92.3% (active),-81.8% (active)
COc1ccc(-c2nc(N/N=C/c3c[nH]c4ccccc34)nc(N3CCOCC3)c2C#N)cc1,-2.03% (active),71.9%,92.5%,125%,105%,115%,80.9%,90.4%,93.4%,96.5%,94.9%,97%,108%,72.6%,80.2%,59.8%,100%,83.9%
COc1cc(NCC(O)CN(CC(C)C)C2CCCC2)c2ncccc2c1 (stereo not drawn),80.1%,94.6%,86.5%,101%,42.3%,93.3%,88.8%,63.7%,73.3%,89.2%,–,89.5%,107%,70.5%,24.1%,68%,97.3%,–
CCOc1ccc(/C=N/Nc2cc(C)nc3ccc(Cl)cc23)cc1,-9.13% (active),-1.34% (active),45.2%,79.2%,56.8%,84.1%,45.4%,-16.3% (active),92.3%,45.9%,60.3%,80.6%,40.9%,-72.8% (active),1.28% (active),-75.3% (active),27.5%,33.3%
COc1ccccc1Nc1cc(O)c2c(=O)cc(-c3ccccc3)oc2c1,5.75% (active),16.4%,32.4%,78.1%,65.6%,50.7%,51.4%,5.9% (active),45.6%,11.5%,31.4%,40.9%,-24.3% (active),20.8%,17.3%,14.1%,71.9%,36.2%
O=C(NNc1nc(Cl)nc(N2CCN(C(c3ccccc3)c3ccccc3)CC2)n1)c1ccccc1,-37.4% (active),57.8%,3.15% (active),88.7%,-16.1% (active),128%,-92.6% (active),-90.5% (active),36.3%,20.7%,54.8%,7.6% (active),58.7%,-40.7% (active),82.5%,-23.9% (active),-24.5% (active),76.9%
CC(=O)Nc1ccc(C(=O)Nc2cc(-c3ccccc3)ccc2N)cc1,39.4%,83.6%,54.9%,60.5%,76.7%,67.9%,94%,75.2%,92%,42.9%,66%,102%,60.1%,59.3%,55.6%,50.1%,90.7%,73.2%
CC(O)(CO)c1ccccc1 (stereo not drawn),112%,113%,100%,94.9%,103%,106%,97.2%,112%,100%,103%,102%,93.6%,99.1%,103%,98.7%,98.3%,–,103%
COc1cc2c(cc1[N+](=O)[O-])-c1ccc([N+](=O)[O-])cc1/C2=N\O,62%,84%,80.1%,102%,79.6%,96.4%,97.3%,104%,89%,77.1%,91.1%,73.1%,–,75.2%,58%,71.8%,106%,95.1%
